Experimental data taken from PubChem BioAssay (EPA / NIEHS).
Calls of active or inactive are those of the source. How the source made its calls: active means hit-call score of the fitted dose curve at least 0.9, where 1 is the maximum; inactive means score below 0.9.

Key:
[1] = APR_HepG2_NuclearSize_72hr: Apredica 72-hour HepG2 Assay for Nuclear Size (AID 2282925); details: high-content imaging, actives raise or lower the signal
Outline: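 HepG2; cpd 0.39–200 uM, 10 conc, duplicate; 72 h; DMSO 0.5% v/v; fix 3.7% formaldehyde 30 min RT; Triton permeabilization; Hoechst 2 ug/mL; HCS imaging 20x; nuclear diameter; gain/loss fit vs DMSO.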

[2] = ATG_CRE_CIS: Attagene CIS-FACTORIAL HepG2 Assay for human cAMP Responsive Element (CRE) binding protein 3 (AID 2282926); details: HepG2 CRE cis-reporter, Attagene multiplexed mRNA; actives raise or lower the signal
Outline: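 HepG2 cells transiently transfected with a multiplexed reporter library (CRE-driven unit among them) were dosed for 24 h. Reporter mRNA was quantified by RT-PCR, fluorescent labelling, HpaI digestion and capillary electrophoresis, with bidirectional fitting against DMSO baseline.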

[3] = target: CCAAT/enhancer-binding protein beta (Homo sapiens) (UniProt P17676); assay: ATG_C_EBP_CIS: Attagene CIS-FACTORIAL HepG2 Assay for human CCAAT/Enhancer Binding Protein (C/EBP) beta (AID 2282927); details: HepG2 Attagene cis-factorial transcription factor reporter; actives raise or lower the signal
CCAAT/enhancer-binding protein beta (Homo sapiens), sequence (P17676 whole entry, looked up): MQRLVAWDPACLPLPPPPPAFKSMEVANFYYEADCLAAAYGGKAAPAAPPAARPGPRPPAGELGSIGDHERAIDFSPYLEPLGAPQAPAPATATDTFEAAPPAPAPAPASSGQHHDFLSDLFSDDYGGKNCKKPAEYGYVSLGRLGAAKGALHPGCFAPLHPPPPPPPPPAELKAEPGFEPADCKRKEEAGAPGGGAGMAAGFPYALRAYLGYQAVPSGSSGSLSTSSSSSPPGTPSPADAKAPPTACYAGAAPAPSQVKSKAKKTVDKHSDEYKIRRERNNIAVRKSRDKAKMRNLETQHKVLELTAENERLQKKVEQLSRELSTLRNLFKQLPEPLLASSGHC
Outline: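 Endogenous transcription factor activity in human liver HepG2 cells is inferred from induction of a CEBPB-linked reporter mRNA. Exposure lasts 24 h; activity is fitted in both directions relative to DMSO.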

[4] = ATG_CMV_CIS: Attagene CIS-FACTORIAL HepG2 Assay for human CMV (Internal Marker) (AID 2282928); details: HepG2 CMV promoter reporter, transcription factor profiling; actives raise or lower the signal;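 further: endpoint acts as a background internal control marker rather than a target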
Outline: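 After transient transfection of HepG2 with reporter transcription units driven by cis-regulatory promoters, cells receive test chemical for 24 h. Labeled reporter amplicons, digested with HpaI, are sized and quantified by capillary electrophoresis against DMSO.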

[5] = ATG_DR4_LXR_CIS: Attagene CIS-FACTORIAL HepG2 Assay for human Liver X Receptor (LXR), DR4 submotif (AID 2282929); details: HepG2 Attagene DR4 cis-reporter, mRNA transcription; actives raise or lower the signal
Outline: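 HepG2, transient MRTU transfection, cis-element (DR4) promoter; 24 h compound exposure; total RNA → oligo(dT) RT → PCR → 6-FAM primer extension → HpaI cut → CE. Gain/loss vs DMSO, bidirectional fit.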

[6] = ATG_AP_1_CIS: Attagene CIS-FACTORIAL HepG2 Assay for human Activator Protein 1 (AP-1) (AID 2282931); details: HepG2 Attagene cis-factorial AP-1 reporter mRNA; actives raise or lower the signal
Outline: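 Transient MRTU transfection of HepG2 → 24 h chemical treatment → RNA isolation, RT-PCR, 6-FAM labelling, HpaI digest → capillary electrophoresis. Fit: bidirectional, DMSO negative control.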

[7] = ATG_AP_2_CIS: Attagene CIS-FACTORIAL HepG2 Assay for human Activator Protein 2 (AP-2) (AID 2282932); details: HepG2 AP-2 cis-reporter, Attagene transcription factor profiling; actives raise or lower the signal
Outline: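 Step one: transient transfection of HepG2 with reporter transcription units. Step two: 24 h chemical exposure. Step three: RNA extraction, RT-PCR, labelled fragment analysis by capillary electrophoresis; DMSO serves as baseline.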

[8] = ATG_BRE_CIS: Attagene CIS-FACTORIAL HepG2 Assay for human Bone Morphogenetic Protein (BMP) Response Element (BRE) (AID 2282933); details: HepG2 BMP response element reporter, Attagene transcription factor profiling; actives raise or lower the signal
Outline: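 After a 24 h chemical treatment, transiently transfected HepG2 cells were lysed for RNA; reporter transcripts were quantified by fluorescent RT-PCR and capillary electrophoresis, normalised to DMSO.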

[9] = target: Transcription factor E2F1 (Homo sapiens) (UniProt Q01094); assay: ATG_E2F_CIS: Attagene CIS-FACTORIAL HepG2 Assay for human E2F Transcription Factor 1 (AID 2282935); details: HepG2 Attagene cis-reporter, E2F reporter RNA transcripts; actives raise or lower the signal
Transcription factor E2F1 (Homo sapiens), sequence (Q01094 whole entry, looked up): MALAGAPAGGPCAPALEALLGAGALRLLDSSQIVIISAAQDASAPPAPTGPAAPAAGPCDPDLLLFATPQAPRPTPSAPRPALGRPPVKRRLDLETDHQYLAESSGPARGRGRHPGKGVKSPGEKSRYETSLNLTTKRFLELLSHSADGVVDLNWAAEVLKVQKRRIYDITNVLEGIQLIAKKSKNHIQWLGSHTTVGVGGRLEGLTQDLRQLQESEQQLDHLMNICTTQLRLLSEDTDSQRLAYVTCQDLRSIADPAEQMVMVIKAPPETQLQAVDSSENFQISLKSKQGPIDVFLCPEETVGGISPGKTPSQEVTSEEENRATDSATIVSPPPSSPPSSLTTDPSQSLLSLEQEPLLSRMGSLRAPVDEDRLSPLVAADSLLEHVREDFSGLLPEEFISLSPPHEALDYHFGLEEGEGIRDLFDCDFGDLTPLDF
Outline: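 Total RNA from 24 h-treated, reporter-transfected HepG2 cells undergoes DNase I treatment, oligo(dT) reverse transcription, PCR and 6-FAM primer extension before capillary electrophoresis.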

[10] = ATG_E_Box_CIS: Attagene CIS-FACTORIAL HepG2 Assay for human Enhancer Box (E-box) (AID 2282936); details: HepG2 E-box cis-reporter transcription, actives raise or lower the signal
Outline: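 DMSO served as negative control and baseline for bidirectional fitting. Human hepatoma HepG2 cells, transiently transfected with cis-reporter constructs, were dosed 24 h; reporter mRNA read by RT-PCR and capillary electrophoresis.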

[11] = ATG_M_61_CIS: Attagene CIS-FACTORIAL HepG2 Assay for M61 Transcription Factor (Internal Marker) (AID 2282937); details: HepG2 Attagene CIS-FACTORIAL M61 internal marker reporter; actives raise or lower the signal
Outline: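 Human liver HepG2, transient MRTU transfection (cis promoter elements), 24 h compound. Total RNA → oligo(dT) RT → PCR → FAM label → HpaI → CE. Internal background marker; bidirectional fitting, DMSO = baseline.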

[12] = ATG_EGR_CIS: Attagene CIS-FACTORIAL HepG2 Assay for human Early Growth Response 1 (EGR1) (AID 2282938); details: HepG2 Attagene CIS-FACTORIAL EGR reporter mRNA; actives raise or lower the signal
Outline: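 Transient transfection of human HepG2 with multiple cis-regulated reporter units, chemical exposure 24 h, total RNA isolated. Reverse transcription, PCR, fluorescent labelling and capillary electrophoresis quantify reporter transcripts; activity fitted bidirectionally against DMSO.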

[13] = ATG_M_19_CIS: Attagene CIS-FACTORIAL HepG2 Assay for M19 Transcription Factor (Internal Marker) (AID 2282939); details: HepG2 Attagene CIS-FACTORIAL M19 internal marker reporter; actives raise or lower the signal
Outline: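 In this multiplexed cell assay, transiently transfected HepG2 reporter units report endogenous transcription-factor activity; after 24 hours of treatment, labelled reporter cDNA fragments are quantified by capillary electrophoresis and fitted bidirectionally against DMSO.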

[14] = ATG_ERE_CIS: Attagene CIS-FACTORIAL HepG2 Assay for Estrogen Response Element (ERE) (AID 2282940); details: HepG2 ERE cis-reporter, Attagene RNA transcript; actives raise or lower the signal
Outline: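 Measuring endogenous transcription factor output, the assay doses transfected HepG2 cells for 24 hours and quantifies reporter transcripts by fluorescent RT-PCR and capillary electrophoresis, with DMSO as baseline.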

[15] = ATG_Ets_CIS: Attagene CIS-FACTORIAL HepG2 Assay for human Erythroblast Transformation Specific (ETS) (AID 2282941); details: HepG2 ETS cis-reporter transcription, actives raise or lower the signal
Outline: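 Human HepG2 hepatoma cells were transiently transfected with promoter-driven reporter constructs and treated for 24 hours. Reporter transcripts were quantified by RT-PCR with fluorescent primer extension; bidirectional curve fitting used DMSO as reference.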

[16] = target: Hepatocyte nuclear factor 3-beta (Homo sapiens) (UniProt Q9Y261); assay: ATG_FoxA2_CIS: Attagene CIS-FACTORIAL HepG2 Assay for human Forkhead box A2 (FOXA2) (AID 2282942); details: HepG2 cis-reporter transcription factor activity, 24 h; actives raise or lower the signal
Hepatocyte nuclear factor 3-beta (Homo sapiens), sequence (Q9Y261 whole entry, looked up): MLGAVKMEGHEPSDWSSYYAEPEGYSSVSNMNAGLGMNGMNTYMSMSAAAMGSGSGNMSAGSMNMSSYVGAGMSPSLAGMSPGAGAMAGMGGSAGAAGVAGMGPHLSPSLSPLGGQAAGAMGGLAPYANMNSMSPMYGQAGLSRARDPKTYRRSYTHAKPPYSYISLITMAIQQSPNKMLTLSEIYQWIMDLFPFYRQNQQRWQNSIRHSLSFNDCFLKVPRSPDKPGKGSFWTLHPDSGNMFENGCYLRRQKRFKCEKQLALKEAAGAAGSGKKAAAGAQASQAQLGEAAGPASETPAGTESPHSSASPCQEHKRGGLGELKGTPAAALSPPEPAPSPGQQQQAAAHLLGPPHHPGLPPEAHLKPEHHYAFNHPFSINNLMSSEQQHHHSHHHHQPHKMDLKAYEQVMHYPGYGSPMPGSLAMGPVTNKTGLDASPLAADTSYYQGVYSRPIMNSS
Outline: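 Transient MRTU transfection of HepG2 liver cells; 24 h treatment; total RNA → oligo(dT) RT → PCR → FAM primer extension → HpaI cut → CE. Bidirectional fit vs DMSO.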

[17] = ATG_FoxO_CIS: Attagene CIS-FACTORIAL HepG2 Assay for human Forkhead box O (FoxO) (AID 2282943); details: HepG2 Attagene cis-reporter, FoxO element, mRNA; actives raise or lower the signal
Outline: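 HepG2, transient MRTU transfection (cis element, endogenous TFs). Dose 24 h. TriZol RNA → oligo(dT) RT → PCR → 6-FAM primer extension → HpaI cut → CE. Gain/loss vs DMSO.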

[18] = ATG_GATA_CIS: Attagene CIS-FACTORIAL HepG2 Assay for human GATA Binding Protein (AID 2282944); details: HepG2 GATA cis-element reporter, Attagene multiplex mRNA; actives raise or lower the signal
Outline: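 Measures endogenous transcription factor-driven reporter mRNA in HepG2 cells transiently carrying cis-regulated constructs. 24 h dosing; RNA via oligo(dT) reverse transcription, PCR, HpaI digestion, capillary electrophoresis; fitted relative to DMSO.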

[19] = target: Aryl hydrocarbon receptor (Homo sapiens) (UniProt P35869); assay: ATG_Ahr_CIS: Attagene CIS-FACTORIAL HepG2 Assay for human Aryl Hydrocarbon Receptor (Ahr) (AID 2282930); details: HepG2 AhR cis-factorial reporter transcription; actives raise or lower the signal
Aryl hydrocarbon receptor (Homo sapiens), sequence (P35869 whole entry, looked up): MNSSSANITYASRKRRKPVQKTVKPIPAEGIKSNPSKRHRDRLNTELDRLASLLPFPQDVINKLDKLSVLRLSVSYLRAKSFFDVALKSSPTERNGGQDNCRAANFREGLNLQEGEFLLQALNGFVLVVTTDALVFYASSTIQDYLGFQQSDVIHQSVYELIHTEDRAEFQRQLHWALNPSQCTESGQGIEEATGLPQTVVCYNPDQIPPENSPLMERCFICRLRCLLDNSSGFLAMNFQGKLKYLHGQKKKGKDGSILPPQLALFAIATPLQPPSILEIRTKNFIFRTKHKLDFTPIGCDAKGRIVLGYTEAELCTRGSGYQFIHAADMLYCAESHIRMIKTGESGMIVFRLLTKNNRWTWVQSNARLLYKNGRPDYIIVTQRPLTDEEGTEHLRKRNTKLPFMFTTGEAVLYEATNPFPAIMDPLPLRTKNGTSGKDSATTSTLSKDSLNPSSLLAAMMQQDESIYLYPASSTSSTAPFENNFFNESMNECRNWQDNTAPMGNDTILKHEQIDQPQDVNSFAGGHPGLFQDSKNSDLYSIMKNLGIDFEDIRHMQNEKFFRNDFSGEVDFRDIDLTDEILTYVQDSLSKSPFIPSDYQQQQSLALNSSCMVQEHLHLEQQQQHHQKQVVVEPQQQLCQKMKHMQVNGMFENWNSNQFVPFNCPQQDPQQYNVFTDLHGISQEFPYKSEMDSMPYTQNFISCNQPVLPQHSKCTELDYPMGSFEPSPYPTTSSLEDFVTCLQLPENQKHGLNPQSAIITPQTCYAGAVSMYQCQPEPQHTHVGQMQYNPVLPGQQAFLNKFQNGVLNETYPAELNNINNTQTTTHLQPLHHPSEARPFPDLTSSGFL
Outline: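 Transient MRTU transfection of HepG2 → 24 h compound exposure → total RNA, oligo(dT) RT → PCR, 6-FAM extension, HpaI cut → CE fluorescence. DMSO = baseline; bidirectional curve fit.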

[20] = target: Retinoic acid receptor alpha (Homo sapiens) (UniProt P10276); assay: ATG_DR5_RAR_CIS: Attagene CIS-FACTORIAL HepG2 Assay for human Retinoic Acid Receptor Alpha (RARE), DR5 submotif (AID 2282934); details: HepG2 Attagene cis-factorial RARE DR5 reporter, mRNA; actives raise or lower the signal
Retinoic acid receptor alpha (Homo sapiens), sequence (P10276 whole entry, looked up): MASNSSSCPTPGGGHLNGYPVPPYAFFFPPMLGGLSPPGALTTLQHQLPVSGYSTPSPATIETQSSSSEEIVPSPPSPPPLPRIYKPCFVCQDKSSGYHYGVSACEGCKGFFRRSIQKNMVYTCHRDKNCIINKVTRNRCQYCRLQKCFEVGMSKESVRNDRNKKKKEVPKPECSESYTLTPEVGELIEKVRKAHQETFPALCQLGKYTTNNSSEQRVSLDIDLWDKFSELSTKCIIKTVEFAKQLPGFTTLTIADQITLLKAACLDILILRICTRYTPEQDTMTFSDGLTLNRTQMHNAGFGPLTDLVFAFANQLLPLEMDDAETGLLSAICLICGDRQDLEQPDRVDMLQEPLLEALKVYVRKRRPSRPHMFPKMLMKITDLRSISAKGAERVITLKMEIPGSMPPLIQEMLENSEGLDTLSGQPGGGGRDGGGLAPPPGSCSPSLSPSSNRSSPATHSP
Outline: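 Transient MRTU transfection of HepG2; 24 h compound treatment; TriZol RNA, oligo(dT) RT, PCR, FAM labelling, capillary electrophoresis. Bidirectional fit vs DMSO. Endogenous TF activity at DR5 RARE.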

Measured: AC50

CO/N=C(/C1=NOCCO1)c1ccccc1Oc1ncnc(Oc2ccccc2Cl)c1F
active: [2] 0.858 µM | [3] 0.794 µM | [6] 0.481 µM | [8] 0.918 µM | [12] 2.61 µM
not listed: [19] | [20]
inactive: all other assays above

COCc1cnc(C2=NC(C)(C(C)C)C(=O)N2)c(C(=O)O)c1 (configuration not stated)
not listed: [6] | [20]
inactive: all other assays above

CC(C)=CC1C(C(=O)OCc2coc(Cc3ccccc3)c2)C1(C)C (configuration not stated)
active: [2] 13.2 µM | [5] 73.6 µM | [8] 15.5 µM | [14] 13.1 µM
not listed: [6] | [20]
inactive: all other assays above

CCC(C)n1c(=O)[nH]c(C)c(Br)c1=O (configuration not stated)
not listed: [6] | [20]
inactive: all other assays above

CCCC(=NOCC)C1=C(O)CC(CC(C)SCC)CC1=O (configuration not stated)
not listed: [6] | [20]
inactive: all other assays above

OC(c1ccc(Cl)cc1)(c1ccc(Cl)cc1)C(Cl)(Cl)Cl
not listed: [19] | [20]
inactive: all other assays above

Cc1ccc(N=CN(C)C=Nc2ccc(C)cc2C)c(C)c1
not listed: [6] | [20]
inactive: all other assays above

COc1ccc(-c2ccccc2)cc1NNC(=O)OC(C)C
active: [4] 13.5 µM | [6] 14.7 µM | [8] 2.32 µM
not listed: [19]
inactive: all other assays above

O=c1n(Cl)c(=O)n(Cl)c(=O)n1Cl
active: [19] 19.6 µM
not listed: [6] | [20]
inactive: all other assays above

Nc1c(Cl)c(Cl)nc(C(=O)O)c1Cl
active: [19] 31.3 µM
not listed: [6] | [20]
inactive: all other assays above

N#Cc1c[nH]cc1-c1cccc2c1OC(F)(F)O2
active: [2] 10.8 µM | [3] 8.24 µM | [4] 29 µM | [5] 1.19 µM | [7] 13.5 µM | [8] 22.2 µM | [14] 5.84 µM | [15] 29 µM
not listed: [19] | [20]
inactive: all other assays above

CCOc1nc(F)cc2nc(S(=O)(=O)Nc3c(Cl)cccc3Cl)nn12
not listed: [6] | [20]
inactive: all other assays above
